Among the data in PubChem BioAssay (EPA / NIEHS) are outcome and AC50 values, retold here.

For assay [1], the target named is Estrogen receptor (Homo sapiens) (UniProt P03372). Kind of assay: OT_ERa_GFPERaERE_0480: Odyssey Thera (OT) 8-hour HeLa Transcription Induction Assay for Estrogen Receptor (AID 2283381; active means hit-call score of the fitted dose curve at least 0.9, where 1 is the maximum; inactive means score below 0.9). The procedure, abridged:
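Fluorescent reporter signal, imaged by microscopy and scored with image-analysis algorithms, was taken 8 h after chemical dosing of HeLa cells; activity was fitted upward relative to DMSO.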

For assay [2] the target is unchanged. Description: OT_ERa_GFPERaERE_0120: Odyssey Thera (OT) 2-hour HeLa Transcription Induction Assay for Estrogen Receptor (AID 2283382). The procedure, abridged: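 HeLa, 384-well, 2 h chemical exposure; GFP reporter induction (ERE), fluorescence microscopy; high content image analysis; positive fitting direction vs DMSO.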
In assay [3] the target is Retinoic acid receptor RXR-alpha (Homo sapiens) (UniProt P19793). Kind of assay: OT_NURR1_NURR1RXRa_0480: Odyssey Thera (OT) 8-hour HEK293T Protein Complementation Assay for Nurr1/retinoid X receptor (RXR) (AID 2283385). The procedure, abridged: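 8 h compound exposure, HEK293T; Nurr1/RXRα fragment complementation; fluorescence intensity; positive fitting direction vs DMSO baseline.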
Retinoic acid receptor RXR-alpha (Homo sapiens), sequence (P19793 whole entry, looked up, the tested form may be a part): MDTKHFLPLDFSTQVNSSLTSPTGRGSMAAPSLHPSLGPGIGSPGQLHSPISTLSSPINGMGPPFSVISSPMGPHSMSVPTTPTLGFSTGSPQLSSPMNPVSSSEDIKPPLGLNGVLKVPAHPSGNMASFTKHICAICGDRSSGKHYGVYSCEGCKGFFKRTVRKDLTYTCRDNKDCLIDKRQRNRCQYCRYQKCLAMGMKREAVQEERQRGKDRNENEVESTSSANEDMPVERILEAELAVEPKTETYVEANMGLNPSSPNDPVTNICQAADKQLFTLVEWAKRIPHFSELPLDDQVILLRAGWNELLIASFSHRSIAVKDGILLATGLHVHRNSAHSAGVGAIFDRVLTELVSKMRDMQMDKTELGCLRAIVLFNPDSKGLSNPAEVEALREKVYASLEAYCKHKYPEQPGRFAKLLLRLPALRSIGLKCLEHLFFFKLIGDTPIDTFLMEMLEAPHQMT

Assay [4] has the same target. Description: OT_NURR1_NURR1RXRa_1440: Odyssey Thera (OT) 24-hour HEK293T Protein Complementation Assay for Nurr1/retinoid X receptor (RXR) (AID 2283386). The procedure, abridged:
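Interaction of Nurr1 with RXRα brings fused reporter fragments together in human HEK293T cells, restoring a functional reporter. Fluorescence intensity is measured 24 h after chemical treatment, and values are analysed in the positive direction against DMSO.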

Assay [5] concerns the target Peroxisome proliferator-activated receptor gamma (Homo sapiens) (UniProt P37231). Kind of assay: OT_PPARg_PPARgSRC1_0480: Odyssey Thera (OT) 8-hour Protein-Complementation Assay for Peroxisome Proliferator-activated Receptor Gamma / SRC-1 Co-activator (AID 2283387).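 Further: nuclear to cytoplasmic split Venus YFP fluorescence ratio reporting PPARg SRC-1 interaction.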 The procedure, abridged:
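Split-YFP (IFP1/IFP2) PPARg/SRC-1 reporter, HEK293T, 37 °C, 5% CO2; 8 h compound; formaldehyde fix + Draq5; high-content imaging, N/C ratio, ≥350 cells/image, positive direction vs DMSO.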

For assay [6] the target is unchanged. Description: OT_PPARg_PPARgSRC1_1440: Odyssey Thera (OT) 24-hour Protein-Complementation Assay for Peroxisome Proliferator-activated Receptor Gamma/ SRC-1 Co-activator (AID 2283388).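 Further: nuclear to cytoplasmic ratio of reconstituted Venus YFP fluorescence in fixed imaged cells.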 The gist of the method:
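Readout is the 488 nm N/C fluorescence ratio from fixed, Draq5-stained HEK293T cells after 24 h compound exposure. Cells carried transiently transfected PPARg and SRC-1 fused to Venus fragments, transfected 48 h before treatment.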

For assay [7], the target named is Estrogen receptor beta (Homo sapiens) (UniProt Q92731). Kind of assay: OT_ER_ERbERb_1440: Odyssey Thera (OT) 24-hour HEK293T Protein-Complementation Assay for Estrogen Receptor-beta/-beta Homodimer (AID 2283380).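 Further: scored as signal increase over DMSO baseline for both agonists and antagonists.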 The gist of the method:
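HEK293T cells stably expressing ER beta LBD (aa 310-547) homodimer fragment-complementation reporter, dosed 24 h. Cells formaldehyde-fixed, Draq5-stained; gain in nuclear (agonist) or nuclear plus cytoplasmic (antagonist) fluorescence versus DMSO read by laser scanning cytometry.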

The nature of assay [8]: CEETOX_H295R_11DCORT: CeeTox H295R High-throughput Steroidogenesis Assay for 11-Deoxycortisol (11DCORT) (AID 2283432; active means hit-call score of the fitted dose curve at least 0.9, where 1 is the maximum; inactive means score below 0.9;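 on AC50: 11-deoxycortisol secreted into the medium measured by LC-MS/MS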). Conditions: actives raise or lower the signal. The gist of the method: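 Steroidogenesis in human H295R cells: 48 h chemical exposure after forskolin priming, 11-deoxycortisol measured by LC-MS/MS.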
A short description of assay [9]: CEETOX_H295R_OHPREG: CeeTox H295R High-throughput Steroidogenesis Assay for OH-Pregnenolone (OHPREG) (AID 2283434; active means hit-call score of the fitted dose curve at least 0.9, where 1 is the maximum; inactive means score below 0.9). The following applies: actives raise or lower the signal. The gist of the method:
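H295R cells pre-stimulated 48 h with 10 uM forskolin, then exposed 48 h to chemical in 0.1% DMSO. 17alpha-hydroxypregnenolone in medium quantified by MTBE extraction and HPLC-MS/MS; bidirectional fit versus DMSO, viability checked by MTT.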

Assay [10] can be described thus: CEETOX_H295R_OHPROG: CeeTox H295R High-throughput Steroidogenesis Assay for OH-Progesterone (OHPROG) (AID 2283435; active means hit-call score of the fitted dose curve at least 0.9, where 1 is the maximum; inactive means score below 0.9;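 on AC50: 17alpha-hydroxyprogesterone secreted into medium measured by HPLC-MS/MS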). Conditions: actives raise or lower the signal. The procedure, abridged:
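H295R, 10 uM forskolin prestim 48 h; cmpd in 0.1% DMSO 48 h; medium MTBE-extracted, HPLC-MS/MS for OH-progesterone; 7-pt std curve; bidirectional fit vs DMSO; MTT viability, chemicals diluted until viability >/=70%.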

Assay [11] is described as follows: CEETOX_H295R_CORTIC: CeeTox H295R High-throughput Steroidogenesis Assay for Corticosterone (CORTIC) (AID 2283437; active means hit-call score of the fitted dose curve at least 0.9, where 1 is the maximum; inactive means score below 0.9;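 further: corticosterone secreted into medium quantified by mass spectrometry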;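 on AC50: human H295R adrenal cells prestimulated with forskolin before chemical exposure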). Conditions: actives raise or lower the signal. The gist of the method:
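H295R adrenal cells prestimulated 48 hours with 10 uM forskolin, then exposed 48 hours to chemical in 0.1% DMSO. Corticosterone in medium measured by HPLC-MS/MS after MTBE extraction; MTT viability in the same wells; bidirectional fit versus DMSO.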

Assay [12] in a line: CEETOX_H295R_CORTISOL: CeeTox H295R High-throughput Steroidogenesis Assay for Cortisol (AID 2283438; active means hit-call score of the fitted dose curve at least 0.9, where 1 is the maximum; inactive means score below 0.9;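 further: cortisol secreted into medium quantified by LC-MS/MS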). The following applies: actives raise or lower the signal. The procedure, abridged: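 Forskolin 10 uM 48 h prestim → test cmpd in DMSO (0.1% final) 48 h → medium MTBE-extracted → LC-MS/MS cortisol vs 7-pt std curve. Gain/loss of signal fitted vs DMSO. MTT viability in same wells.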

The nature of assay [13]: CEETOX_H295R_DOC: CeeTox H295R High-throughput Steroidogenesis Assay for DOC (AID 2283439; active means hit-call score of the fitted dose curve at least 0.9, where 1 is the maximum; inactive means score below 0.9). The following applies: actives raise or lower the signal. The procedure, abridged: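 Readout: 11-deoxycorticosterone in culture medium by reverse-phase C18 HPLC with ESI+ tandem MS after MTBE extraction. Cells: H295R, forskolin-primed (10 uM, 48 h), chemical-treated 48 h; DMSO 0.1% final. Activity fitted bidirectionally versus DMSO.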

A short description of assay [14]: CEETOX_H295R_ESTRADIOL: CeeTox H295R High-throughput Steroidogenesis Assay for Estradiol (AID 2283440; active means hit-call score of the fitted dose curve at least 0.9, where 1 is the maximum; inactive means score below 0.9;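 further: estradiol secreted into medium quantified by LC-MS/MS after dansyl derivatisation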). The following applies: actives raise or lower the signal. The procedure, abridged: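 Estradiol in spent medium measured by LC-MS/MS after dansyl chloride derivatisation. Forskolin-primed (10 uM, 48 h) human adrenal H295R cells received test chemical 48 h at 0.1% DMSO; concentrations lowered until MTT viability >/=70%.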

Assay [15] can be described thus: CEETOX_H295R_ESTRONE: CeeTox H295R High-throughput Steroidogenesis Assay for Estrone (AID 2283441; active means hit-call score of the fitted dose curve at least 0.9, where 1 is the maximum; inactive means score below 0.9;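 further: estrone secreted into medium measured by LC-MS/MS after dansyl derivatization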;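 on AC50: human adrenal H295R cells prestimulated with forskolin for two days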). Conditions: actives raise or lower the signal. The gist of the method:
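H295R cells prestimulated 48 h with 10 uM forskolin, then exposed 48 h to chemicals in 0.1% DMSO final; estrone in medium extracted with MTBE, dansyl-derivatized, quantified by HPLC-MS/MS; bidirectional fitting versus DMSO, viability by MTT.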

In assay [16] the target is Bile acid receptor (Homo sapiens) (UniProt Q96RI1). Description: OT_FXR_FXRSRC1_0480: Odyssey Thera (OT) 8-hour HEK293T Protein-Complementation Assay for Farnesoid X receptor/SRC-1 Co-activator (AID 2283383). The gist of the method:
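Human kidney HEK293T cells carried FXR/SRC-1 fragment-complementation constructs. Compounds were added and incubated 8 h. Reporter reassembly upon receptor–co-activator interaction was then quantified by fluorescence, with curves fitted in the positive direction relative to DMSO.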

For assay [17] the target is unchanged. Kind of assay: OT_FXR_FXRSRC1_1440: Odyssey Thera (OT) 24-hour HEK293T Protein-Complementation Assay for Farnesoid X receptor/SRC-1 Co-activator (AID 2283384). The procedure, abridged:
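Compounds are applied to human kidney HEK293T cells expressing bait and prey fused to reporter protein fragments; after 24 h, reconstituted reporter fluorescence is measured. Activity is fitted as signal gain over DMSO.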

Assay [18] in a line: CEETOX_H295R_ANDR: CeeTox H295R High-throughput Steroidogenesis Assay for Androstenedione (ANDR) (AID 2283436; active means hit-call score of the fitted dose curve at least 0.9, where 1 is the maximum; inactive means score below 0.9). Conditions: actives raise or lower the signal. The procedure, abridged:
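H295R cells, following OECD 456 with minor changes, exposed to chemicals for 48 h. Androstenedione in the medium was quantified by HPLC-MS/MS after MTBE extraction. Fitting was bidirectional versus DMSO; chemicals were diluted until MTT viability was ≥70%.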

SMILES strings stand for the structures. Inconclusive results are not listed. More than one record can exist for a structure, and the calls need not agree. Calls of active or inactive are those of the source. How the source made its calls, unless noted: active means hit-call score of the fitted dose curve at least 0.9, where 1 is the maximum; inconclusive means response in the unintended direction; inactive means score below 0.9.

For orientation: AC50 means the midpoint of the concentration-response curve, whichever way the signal moves.

Estrogen receptor beta (Homo sapiens), sequence (Q92731 whole entry, looked up, the tested form may be a part): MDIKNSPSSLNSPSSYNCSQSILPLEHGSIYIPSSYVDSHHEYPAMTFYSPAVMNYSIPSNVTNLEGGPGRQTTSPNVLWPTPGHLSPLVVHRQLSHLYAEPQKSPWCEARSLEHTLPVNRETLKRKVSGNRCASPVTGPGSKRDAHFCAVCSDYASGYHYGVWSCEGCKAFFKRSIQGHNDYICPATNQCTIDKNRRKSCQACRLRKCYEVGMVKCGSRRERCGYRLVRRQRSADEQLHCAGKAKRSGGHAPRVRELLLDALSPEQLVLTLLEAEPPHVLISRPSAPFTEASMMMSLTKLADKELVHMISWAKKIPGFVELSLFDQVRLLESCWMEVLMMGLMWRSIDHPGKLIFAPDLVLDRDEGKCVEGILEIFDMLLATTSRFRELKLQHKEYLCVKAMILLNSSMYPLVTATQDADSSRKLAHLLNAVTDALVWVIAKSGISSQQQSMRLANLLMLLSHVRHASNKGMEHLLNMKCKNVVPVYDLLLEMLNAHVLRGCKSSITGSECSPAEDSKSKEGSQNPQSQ
Estrogen receptor (Homo sapiens), sequence (P03372 whole entry, looked up): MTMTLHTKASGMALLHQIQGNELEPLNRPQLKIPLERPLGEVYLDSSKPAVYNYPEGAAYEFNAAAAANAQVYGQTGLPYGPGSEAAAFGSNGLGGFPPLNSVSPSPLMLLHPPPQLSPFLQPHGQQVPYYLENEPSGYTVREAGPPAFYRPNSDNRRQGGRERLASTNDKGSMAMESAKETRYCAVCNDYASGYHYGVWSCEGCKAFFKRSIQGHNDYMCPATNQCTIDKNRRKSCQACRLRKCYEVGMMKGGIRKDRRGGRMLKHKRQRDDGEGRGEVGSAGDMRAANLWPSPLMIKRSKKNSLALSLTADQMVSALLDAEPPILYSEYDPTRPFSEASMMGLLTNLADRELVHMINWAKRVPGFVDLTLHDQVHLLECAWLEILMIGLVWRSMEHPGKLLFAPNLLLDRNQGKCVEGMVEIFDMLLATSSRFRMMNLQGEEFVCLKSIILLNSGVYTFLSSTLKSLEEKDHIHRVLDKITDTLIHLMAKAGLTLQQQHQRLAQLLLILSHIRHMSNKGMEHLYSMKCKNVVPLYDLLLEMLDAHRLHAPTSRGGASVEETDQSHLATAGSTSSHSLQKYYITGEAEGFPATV
Bile acid receptor (Homo sapiens), sequence (Q96RI1 whole entry, looked up, the tested form may be a part): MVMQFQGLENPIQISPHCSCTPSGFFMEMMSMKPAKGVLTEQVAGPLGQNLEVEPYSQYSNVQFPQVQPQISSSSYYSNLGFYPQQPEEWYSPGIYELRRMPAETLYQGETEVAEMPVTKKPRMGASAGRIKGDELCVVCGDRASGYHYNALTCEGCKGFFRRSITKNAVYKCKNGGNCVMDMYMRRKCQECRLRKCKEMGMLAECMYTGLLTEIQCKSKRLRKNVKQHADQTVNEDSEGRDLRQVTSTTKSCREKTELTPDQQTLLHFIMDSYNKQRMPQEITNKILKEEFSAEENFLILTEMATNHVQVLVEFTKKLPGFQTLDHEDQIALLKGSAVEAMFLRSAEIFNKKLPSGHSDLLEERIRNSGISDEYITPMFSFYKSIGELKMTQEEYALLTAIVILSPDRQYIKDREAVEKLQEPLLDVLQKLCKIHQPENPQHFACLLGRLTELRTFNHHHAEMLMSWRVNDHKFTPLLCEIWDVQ
Peroxisome proliferator-activated receptor gamma (Homo sapiens), sequence (P37231 whole entry, looked up): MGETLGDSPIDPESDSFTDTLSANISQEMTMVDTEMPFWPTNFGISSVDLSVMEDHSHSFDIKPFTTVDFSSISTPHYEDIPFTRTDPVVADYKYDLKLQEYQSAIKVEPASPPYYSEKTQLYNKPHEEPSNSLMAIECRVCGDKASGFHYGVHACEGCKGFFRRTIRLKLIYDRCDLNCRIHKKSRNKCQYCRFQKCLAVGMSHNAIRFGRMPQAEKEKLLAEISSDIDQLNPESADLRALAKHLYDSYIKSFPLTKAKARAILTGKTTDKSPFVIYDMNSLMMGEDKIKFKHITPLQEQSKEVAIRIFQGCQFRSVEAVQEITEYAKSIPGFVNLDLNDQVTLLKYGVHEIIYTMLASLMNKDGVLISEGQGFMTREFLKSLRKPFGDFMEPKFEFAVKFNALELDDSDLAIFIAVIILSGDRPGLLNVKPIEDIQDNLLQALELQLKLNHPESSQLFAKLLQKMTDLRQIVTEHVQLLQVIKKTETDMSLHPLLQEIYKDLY

`C=CN1CCCC1=O`: the call in assay [1], in assay [2], in assay [3], in assay [4], in [5] and in [6] was inactive.

On to `O=C(NO)C1(NS(=O)(=O)c2ccc(Oc3ccc(F)cc3)cc2)CCOCC1`, for which the outcome in [7], in [1], in assay [2], in assay [3], in assay [5] and in assay [6] was inactive.

As for `NNC(=O)c1ccncc1`, the result in assay [7], in [1], in assay [2], in assay [3], in assay [4] and in assay [5] was inactive. Besides, the outcome in assay [6] was inactive.

Turning to `CCn1nc(C)c2c1C(=O)NCC(c1ccc(O)cc1)=N2`, the compound was called inactive in assay [7], in assay [1], in [2], in assay [3], in assay [4] and in assay [5]. The outcome in [6], in [8], in assay [9], in [11] and in assay [12] was inactive. Further, the AC50 is 21.4 µM (active) in assay [4]; 2.63 µM (active) in [10]; 50 µM (active) in assay [13]; 0.18 µM (active) in [14]; 0.185 µM (active) in assay [15].

As for `O=C(O)c1cccc(C(=O)O)c1`, the call in assay [1], in [2], in assay [16], in assay [17] and in assay [5] was inactive.

For `CC(=O)c1ccccc1`, the compound was called inactive in assay [1], in [2], in assay [3], in assay [4] and in assay [5].

Take `NC(=O)NN=Cc1ccc([N+](=O)[O-])o1`: the compound was classed as inactive in [7], in [1], in [2], in [3], in [4] and in [5]. Besides, the call in assay [6] was inactive.

On to `CCCCCCCCN(C)C`, for which the call in assay [1], in [2], in assay [3], in assay [4], in [5] and in [6] was inactive. The result in [8], in [9], in assay [10], in assay [11], in assay [12] and in assay [13] was inactive.

On to `Cc1ncc([C@@H](CCCCCCc2ccc3c(n2)NCCC3)CC(=O)O)cn1`, for which the compound was called inactive in assay [7], in assay [1], in assay [2], in assay [17], in [3] and in assay [4]. The result in assay [5], in [6], in [9] and in assay [15] was inactive. Also, the AC50 in assay [5] was 12.4 µM (active).

In the case of `CC1(C)C(=O)N(Cl)C(=O)N1Cl`, the result in [1], in [2], in [3], in assay [4], in assay [5] and in assay [6] was inactive.

Take `CC[C@H](C)C(=O)O[C@H]1C[C@H](O)C=C2C=C[C@H](C)[C@H](CC[C@@H](O)C[C@@H](O)CC(=O)O)[C@H]21`: the call in assay [7], in assay [1], in [2], in [3], in assay [4] and in [5] was inactive. The compound was classed as inactive in assay [6], in [12], in [14] and in assay [15]. Besides, the AC50 in assay [8] was 5.33 µM (active); in assay [9], 1.06 µM (active); in assay [10], 5.55 µM (active); in assay [11] it was 6.77 µM (active); in [13], 2.7 µM (active).

For `O=S(=O)(O)c1ccc(N=Nc2c(O)ccc3cc(S(=O)(=O)O)ccc23)cc1`, the compound was classed as inactive in assay [1], in [2], in assay [17], in [3] and in assay [4].

With `O=C1CN(N=Cc2ccc([N+](=O)[O-])o2)C(=O)N1`, the compound was classed as inactive in assay [7], in [1], in assay [2] and in [5].

For `CCCCN1C(=O)[C@@H]([C@H](O)C2CCCCC2)NC(=O)C12CCN(Cc1ccc(Oc3ccc(C(=O)O)cc3)cc1)CC2`, the outcome in assay [7], in assay [1], in [2], in assay [3], in [4] and in assay [5] was inactive.

On to `OC[C@H]1O[C@@](CO)(O[C@H]2O[C@H](CO)[C@@H](O)[C@H](O)[C@H]2O)[C@@H](O)[C@@H]1O`, for which the call in assay [7], in [1], in assay [2], in [17], in assay [3] and in assay [4] was inactive. Besides, the call in [5] was inactive.

Regarding `OCC(CO)(CO)CO`, the compound was classed as inactive in assay [7], in assay [1], in assay [2], in assay [4] and in assay [5].

Turning to `NC(N)=O`, the compound was called inactive in [7], in [1], in [2], in [3], in assay [4] and in assay [5].

As for `CCCc1ccccc1`, the compound was classed as inactive in assay [7], in assay [1], in assay [2], in assay [3], in assay [4] and in [5].

`C[C@@H](Oc1ccc(CNC(=O)c2cccnc2Oc2ccc3c(c2)OCO3)c(F)c1)C(=O)O`: the call in assay [7], in assay [1], in assay [2], in assay [16], in [3] and in assay [4] was inactive. Moreover, the compound was classed as inactive in assay [5], in [8], in [9], in assay [10], in assay [11] and in assay [12]. The result in assay [13] and in assay [14] was inactive. In assay [15], the AC50 is 0.128 µM (active).

As for `OCc1c[nH]c2ccccc12`, the result in [9], in assay [18], in assay [14] and in [15] was inactive. The AC50 in assay [10] was 15.8 µM (active).
